Common to all, as to assay: NCI-60 one-dose screen, 48 h (100 = growth as untreated, 0 = no growth, -100 = all killed)
The test system of assay [1] is HT29 colon. Conditions: 10 µM unless noted.
The subject of assay [2] is SNB-75 CNS. Conditions: 10 µM unless noted.
Assay [3] concerns SNB-19 CNS. Conditions: 10 µM unless noted.
Assay [4] concerns U251 CNS. Conditions: 10 µM unless noted.
In assay [5] the test system is PC-3 prostate. The note with it: 10 µM unless noted.
The test system of assay [6] is SK-MEL-5 melanoma. The note with it: 10 µM unless noted.
The test system of assay [7] is UACC-62 melanoma. The note with it: 10 µM unless noted.
Assay [8] has as its system LOX IMVI melanoma. The note with it: 10 µM unless noted.
Assay [9] concerns SK-MEL-28 melanoma. Conditions: 10 µM.
Assay [10] concerns SK-MEL-2 melanoma. The note with it: 10 µM unless noted.
The subject of assay [11] is SN12C renal. Conditions: 10 µM unless noted.
The test system of assay [12] is UO-31 renal. Conditions: 10 µM unless noted.
The test system of assay [13] is TK-10 renal. The note with it: 10 µM unless noted.
Assay [14] has as its system ACHN renal. Conditions: 10 µM unless noted.
Assay [15] has as its system CAKI-1 renal. The note with it: 10 µM unless noted.
Assay [16] has as its system A498 renal. The note with it: 10 µM unless noted.
The test system of assay [17] is CCRF-CEM leukemia. Conditions: 10 µM unless noted.
Assay [18] deals with MOLT-4 leukemia. Conditions: 10 µM unless noted.
In assay [19] the test system is SR leukemia. Conditions: 10 µM unless noted.

We go through eight molecules from PubChem BioAssay (NCI).

Compounds without any hit were thinned out: in the full panel of roughly 83,000, 20% have a hit.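 Treatment: one concentration, 48 hours, 96-well format. Scoring: percent growth, with anything below 10 considered active.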 Unmarked numbers belong to inactive results. Calls of active or inactive are those of the source.

In the case of `COc1ccccc1N1C(=N)S/C(=C\c2ccc(OCc3ccccc3F)cc2)C1=O`, the growth in assay [1] was 108%; in assay [2], 76%; in assay [3] it was 90.9%; in assay [4] it was 78.9%; in assay [5], 66.9%; in assay [6], 92.5%. The growth was 63.7% in [7]; 80.1% in assay [8]; 95% in assay [9]; 82.7% in assay [10]; 80.7% in [11]; 59.2% in assay [12]. Moreover, the growth in assay [13] is 104%; in assay [14], 69.6%; in assay [15] it was 81.6%; in assay [16], 82%; in assay [17] it was 65.8%; in assay [18] it was 53%. Also, in assay [19], the growth is 73.4%.
As to `Cc1ccc(Nc2nc(N)c3ccccc3n2)cc1Cl`, the growth in assay [1] is 27.4%; in [2], 95.2%; in [3] it was 84.4%; in assay [4], 61.8%; in [5] it was 60.4%; in assay [6] it was 60.2%. Moreover, the growth in assay [7] was 53.9%; in assay [8] it was 40.4%; in [9], 102%; in [10], 50.9%; in assay [11], 65.4%; in assay [12], 57.2%. For the same molecule, the growth was 81.5% in [13]; 64.4% in assay [14]; 39.7% in assay [15]; 72.3% in assay [16]; 48.3% in assay [17]; 48.9% in assay [18]. Besides, the growth in assay [19] is 1.13% (active).
Take `Cc1ccc2cc3c(N)c4c(C)ccc(C)c4nc3nc2c1`: the growth is 4.73% (active) in assay [1]; 41.2% in assay [2]; 80.2% in assay [3]; -5.79% (active) in assay [4]; 63.9% in assay [5]; 11.8% in assay [6]. Besides, the growth in assay [7] is -73% (active); in [8], -53.8% (active); in assay [9] it was -80.6% (active); in assay [10], -33.2% (active); in [11] it was 63.9%; in [12] it was 10.4%. The growth in [13] was 66.6%; in assay [14] it was 60.8%; in assay [15] it was 7.98% (active); in [16] it was 41.9%; in [17], 39.6%; in assay [18] it was 44.8%. Moreover, the growth in assay [19] is -9.96% (active).
With `COc1ccc(C(=O)C2CC2c2ccc(Cl)cc2)cc1` (configuration not stated), the growth in assay [1] was 104%; in assay [2], 75.6%; in [3] it was 117%; in [4], 82.4%; in assay [5], 72.5%; in assay [6] it was 96.7%. The growth is 84.9% in assay [7]; 91.1% in assay [8]; 107% in assay [9]; 89% in assay [10]; 85% in assay [11]; 64.4% in assay [12]. For the same molecule, the growth was 103% in assay [13]; 78.6% in [14]; 87.9% in assay [15]; 114% in assay [16]; 9.89% (active) in [17]; 41.2% in assay [18]. Besides, the growth in assay [19] is 77.8%.
Turning to `COc1cc(-c2c3c(cn2S(=O)(=O)c2ccccc2)-c2nc(N)sc2CC3)cc(OC)c1OC`, the growth is 9% (active) in assay [1]; 12.1% in [2]; 29% in [3]; 25.8% in assay [4]; 41.8% in assay [5]; 14.1% in assay [6]. The growth in [7] is 51.1%; in assay [8] it was 38.4%; in [9], 68.6%; in [10], 54.3%; in assay [11] it was 54.1%; in [12], 30.5%. Besides, the growth in assay [13] is 53.4%; in assay [14] it was 49.9%; in [15], 34.2%; in assay [16], 21.1%; in assay [17], 7.05% (active); in assay [18], 23.5%. Further, the growth in [19] was 9.55% (active).
As to `OC(CNC1CCCCC1)Cn1c2ccc(I)cc2c2cc(I)ccc21` (configuration not stated), the growth in assay [1] was 95.7%; in assay [2], 50.4%; in [3] it was 86%; in [4], 72.6%; in [5], 62.5%; in assay [6], 67.7%. Moreover, the growth in [7] is 64.8%; in assay [8] it was 77.4%; in assay [9], 81.3%; in [10], 97%; in [11], 70.1%; in assay [12], 47.7%. The growth in assay [13] was 94.6%; in [14], 75.4%; in assay [15] it was 63.9%; in assay [16], 87.8%; in assay [17] it was 78.1%; in assay [18], 68.2%. In assay [19], the growth is 68.1%.
Turning to `COc1ccc(Cn2c(Br)c3c(c2Br)-c2nc(NC(=O)c4ccc(OC)cc4)sc2CC3)cc1`, the growth is 84.8% in [1]; 48.2% in [2]; 80.1% in assay [3]; 67.8% in assay [4]; 71.5% in [5]; 62.1% in assay [6]. Further, the growth is 63.5% in assay [7]; 80.3% in [8]; 81.8% in assay [9]; 83.8% in assay [10]; 85.1% in [11]; 44.9% in assay [12]. Also, the growth is 89.4% in assay [13]; 51.8% in assay [14]; 76.2% in assay [15]; 65.9% in assay [16]; 85.3% in assay [17]; 94.7% in [18]. Also, the growth in assay [19] was 67.4%.
On to `CCn1c(SCC(=O)Nc2cc(C(F)(F)F)ccc2Cl)nc2ccccc2c1=O`, for which the growth in assay [1] was 15.7%; in [2], 13.4%; in [3] it was 93.5%; in assay [4] it was 47.9%; in [5], 17.5%; in [6], 25.7%. The growth is -79.1% (active) in assay [7]; -7.15% (active) in [8]; -28.6% (active) in assay [9]; 87.3% in assay [10]; 57.1% in [11]; 22.7% in assay [12]. Further, the growth is 33.7% in assay [13]; 39.1% in assay [14]; 48.4% in assay [15]; 35.6% in assay [16]; -3.31% (active) in [17]; -7.72% (active) in assay [18]. Further, in assay [19], the growth was -16.2% (active).
